Source: ChEMBL document CHEMBL3988442, “University of Dundee, Small-Polar-MMV Screening Library” (2021)
For some of these results: Measured potencies and affinities stand elsewhere.

How the values were obtained:
Set-up in all cases: scale not given: direction of the effect not stated beside the values
[1] = target: Protein translocase subunit SecA (Escherichia coli (strain K12)) (UniProt P10408); experiment: Assay to Identify E. coli SecA ATPase Inhibitors; assay type: functional; conditions: 30 µM
Protein translocase subunit SecA (Escherichia coli (strain K12)), sequence (P10408 whole entry): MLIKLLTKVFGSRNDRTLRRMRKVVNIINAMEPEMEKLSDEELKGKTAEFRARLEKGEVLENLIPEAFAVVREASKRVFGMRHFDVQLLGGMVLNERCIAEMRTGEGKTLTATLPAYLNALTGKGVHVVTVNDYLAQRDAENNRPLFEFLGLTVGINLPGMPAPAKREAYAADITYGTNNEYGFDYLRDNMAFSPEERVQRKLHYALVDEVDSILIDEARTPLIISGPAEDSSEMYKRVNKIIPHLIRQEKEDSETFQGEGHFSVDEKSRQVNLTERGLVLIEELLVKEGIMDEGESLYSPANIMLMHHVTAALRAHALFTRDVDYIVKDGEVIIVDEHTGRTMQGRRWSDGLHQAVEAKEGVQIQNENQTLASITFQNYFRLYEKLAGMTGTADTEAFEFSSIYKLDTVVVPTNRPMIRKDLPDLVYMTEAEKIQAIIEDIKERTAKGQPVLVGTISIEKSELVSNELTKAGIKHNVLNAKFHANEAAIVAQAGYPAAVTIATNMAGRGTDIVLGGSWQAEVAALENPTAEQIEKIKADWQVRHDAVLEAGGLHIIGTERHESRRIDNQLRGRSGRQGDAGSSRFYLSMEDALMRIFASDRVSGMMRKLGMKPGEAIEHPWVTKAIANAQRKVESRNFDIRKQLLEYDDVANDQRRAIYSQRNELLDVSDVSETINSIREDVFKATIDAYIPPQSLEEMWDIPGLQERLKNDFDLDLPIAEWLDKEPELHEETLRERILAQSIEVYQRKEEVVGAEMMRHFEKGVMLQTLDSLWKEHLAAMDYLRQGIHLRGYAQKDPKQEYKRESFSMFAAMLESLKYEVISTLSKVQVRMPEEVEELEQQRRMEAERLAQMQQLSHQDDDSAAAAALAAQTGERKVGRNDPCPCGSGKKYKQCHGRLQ

[2] = target: T1, Ubiquitin-activating enzyme e1, putative (Leishmania donovani (strain BPK282A1)) (UniProt E9BSI1); experiment: Leishmania donovani Ubiquitin Activating Enzyme (LdE1); assay type: functional; conditions: 30 µM
T1 sequence (whole entry): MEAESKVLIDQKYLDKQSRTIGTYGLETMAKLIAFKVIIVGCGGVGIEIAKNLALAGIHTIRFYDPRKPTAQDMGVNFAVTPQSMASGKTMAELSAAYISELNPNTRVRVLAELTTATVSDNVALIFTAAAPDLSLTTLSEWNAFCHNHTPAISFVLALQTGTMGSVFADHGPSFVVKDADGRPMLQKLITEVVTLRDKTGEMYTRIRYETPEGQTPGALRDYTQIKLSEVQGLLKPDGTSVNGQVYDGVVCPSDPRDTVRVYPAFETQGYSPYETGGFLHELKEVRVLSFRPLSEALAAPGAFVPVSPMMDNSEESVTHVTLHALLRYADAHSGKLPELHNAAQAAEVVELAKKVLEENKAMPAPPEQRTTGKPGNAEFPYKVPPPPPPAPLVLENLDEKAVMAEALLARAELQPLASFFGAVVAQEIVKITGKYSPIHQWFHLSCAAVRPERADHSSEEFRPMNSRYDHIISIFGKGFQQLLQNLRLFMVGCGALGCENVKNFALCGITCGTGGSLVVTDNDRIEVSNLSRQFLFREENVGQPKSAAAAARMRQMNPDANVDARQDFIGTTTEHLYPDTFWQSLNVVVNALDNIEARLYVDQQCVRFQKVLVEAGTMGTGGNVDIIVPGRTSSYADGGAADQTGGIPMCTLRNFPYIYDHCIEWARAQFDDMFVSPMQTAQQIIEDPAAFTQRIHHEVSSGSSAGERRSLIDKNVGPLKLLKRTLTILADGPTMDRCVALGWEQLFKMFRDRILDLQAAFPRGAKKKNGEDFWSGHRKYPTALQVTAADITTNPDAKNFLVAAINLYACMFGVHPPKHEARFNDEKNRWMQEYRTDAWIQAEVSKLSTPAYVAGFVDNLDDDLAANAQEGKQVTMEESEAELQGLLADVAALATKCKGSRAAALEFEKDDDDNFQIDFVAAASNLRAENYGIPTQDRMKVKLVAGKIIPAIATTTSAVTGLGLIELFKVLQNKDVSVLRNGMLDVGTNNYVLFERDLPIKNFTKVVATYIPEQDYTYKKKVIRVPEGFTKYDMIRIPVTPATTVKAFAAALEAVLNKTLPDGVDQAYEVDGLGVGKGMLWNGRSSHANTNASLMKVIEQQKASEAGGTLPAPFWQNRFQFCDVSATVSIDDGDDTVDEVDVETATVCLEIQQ

[3] = target: AMP-activated protein kinase, AMPK (Homo sapiens) (UniProt P54646+O43741+P54619+Q9UGJ0+Q9Y478+Q13131+Q9UGI9); experiment: AMP-dependent Kinase enzyme assay. An in vitro enzyme assay that detects ADP turnover that is directly proportional to AMPK activity. This uses naive AMPK that is activated during the assay with MK-8722; assay type: functional; conditions: 30 µM
[4] = target: Sialic acid-binding Ig-like lectin 9 (Homo sapiens) (UniProt Q9Y336); experiment: Hs-Siglec9 ALPHAscreen SOP 20170721; conditions: 10 µM
Sialic acid-binding Ig-like lectin 9 (Homo sapiens), sequence (Q9Y336 whole entry): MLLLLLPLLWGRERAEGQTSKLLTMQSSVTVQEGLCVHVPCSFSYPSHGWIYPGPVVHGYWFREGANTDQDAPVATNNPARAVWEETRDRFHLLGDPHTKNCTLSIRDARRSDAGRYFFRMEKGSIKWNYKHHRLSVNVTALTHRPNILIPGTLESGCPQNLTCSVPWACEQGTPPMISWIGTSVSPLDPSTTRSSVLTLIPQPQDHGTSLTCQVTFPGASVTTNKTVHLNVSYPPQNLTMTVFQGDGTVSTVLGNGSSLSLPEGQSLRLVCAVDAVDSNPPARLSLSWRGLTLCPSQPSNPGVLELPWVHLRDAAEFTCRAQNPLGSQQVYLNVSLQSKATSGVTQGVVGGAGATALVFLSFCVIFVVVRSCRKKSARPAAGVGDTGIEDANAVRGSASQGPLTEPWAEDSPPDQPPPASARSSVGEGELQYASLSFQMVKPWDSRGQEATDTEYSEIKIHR

Trypanosoma cruzi = experiment: Trypanosoma cruzi phosphomannomutase and mannose-1-phosphate guanylyltransferase assay; assay type: functional; conditions: 10 µM
[5] = target: T2, Arginase-2, mitochondrial (Homo sapiens) (UniProt P78540); experiment: in vitro enzyme assay to detect the production of urea directly proportional to the activity of Arginase II; assay type: functional; conditions: 33.3 µM; also: in the data most compounds retested in dose-response had high values
T2 sequence (whole entry): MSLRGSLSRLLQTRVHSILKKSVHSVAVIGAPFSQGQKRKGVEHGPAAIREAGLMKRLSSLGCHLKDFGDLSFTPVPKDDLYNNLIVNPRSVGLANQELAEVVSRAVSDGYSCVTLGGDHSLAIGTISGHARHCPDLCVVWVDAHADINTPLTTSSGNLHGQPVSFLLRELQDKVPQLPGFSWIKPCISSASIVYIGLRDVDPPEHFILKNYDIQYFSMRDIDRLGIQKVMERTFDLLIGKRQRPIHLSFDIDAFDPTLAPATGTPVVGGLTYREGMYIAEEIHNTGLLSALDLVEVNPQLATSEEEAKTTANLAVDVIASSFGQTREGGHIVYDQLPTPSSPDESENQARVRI

[6] = target: T3, Proteasome subunit beta (Trypanosoma cruzi) (UniProt O96673); experiment: Trypanosoma cruzi proteasome chymotrypsin-like activity (TcProtChymo) assay.; also: in the data most compounds retested in dose-response had high values; assay type: functional; conditions: 9.37 µM
T3 sequence (whole entry): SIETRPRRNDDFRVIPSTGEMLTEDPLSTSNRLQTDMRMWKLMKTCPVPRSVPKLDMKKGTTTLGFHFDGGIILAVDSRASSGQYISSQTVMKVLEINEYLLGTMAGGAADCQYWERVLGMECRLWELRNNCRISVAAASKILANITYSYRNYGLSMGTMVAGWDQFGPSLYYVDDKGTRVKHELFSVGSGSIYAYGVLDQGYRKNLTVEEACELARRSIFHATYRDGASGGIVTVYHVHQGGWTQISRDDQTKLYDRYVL

Homo sapiens = species: Homo sapiens; experiment: To identify inhibition of the IFN signalling (Jak-Stat) pathway via expression of an eGFP reporter gene under the control of an IFN-stimulated response element (ISRE) containing MxA promoter.; assay type: functional; conditions: 30 µM
[7] = target: T4, Tyrosyl-tRNA synthetase, putative (Trypanosoma cruzi (strain CL Brener)) (UniProt Q4DSP6); experiment: Trypanosoma cruzi tyrosyl tRNA synthetase (TcYRS) _High Tyrosine SOP; assay type: functional; conditions: 30 µM; also: in the data most compounds retested in dose-response had high values
T4 sequence (whole entry): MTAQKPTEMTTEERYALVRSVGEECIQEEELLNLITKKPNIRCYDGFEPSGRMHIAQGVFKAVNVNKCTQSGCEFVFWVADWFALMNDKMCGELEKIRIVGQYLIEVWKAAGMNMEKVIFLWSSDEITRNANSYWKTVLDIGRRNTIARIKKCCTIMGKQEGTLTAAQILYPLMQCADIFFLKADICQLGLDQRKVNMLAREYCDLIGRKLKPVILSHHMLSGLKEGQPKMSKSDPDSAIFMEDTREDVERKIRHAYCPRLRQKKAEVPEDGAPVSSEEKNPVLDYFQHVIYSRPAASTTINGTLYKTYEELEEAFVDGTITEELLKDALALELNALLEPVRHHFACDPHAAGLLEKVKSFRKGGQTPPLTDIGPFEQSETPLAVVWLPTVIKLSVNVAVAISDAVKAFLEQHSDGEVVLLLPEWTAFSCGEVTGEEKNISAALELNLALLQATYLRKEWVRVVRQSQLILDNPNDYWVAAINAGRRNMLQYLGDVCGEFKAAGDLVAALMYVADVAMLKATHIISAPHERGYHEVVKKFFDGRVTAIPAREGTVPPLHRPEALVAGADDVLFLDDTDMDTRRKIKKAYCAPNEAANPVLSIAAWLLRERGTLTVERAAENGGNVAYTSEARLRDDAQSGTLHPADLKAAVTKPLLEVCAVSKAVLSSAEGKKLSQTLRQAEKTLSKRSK

[8] = target: T4, Tyrosyl-tRNA synthetase, putative (Trypanosoma cruzi (strain CL Brener)); experiment: Trypanosoma cruzi tyrosyl tRNA synthetase (TcYRS) SOP; assay type: functional; conditions: 30 µM
[9] = target: Chromo domain-containing protein 1 (Saccharomyces cerevisiae (strain ATCC 204508 / S288c) (Baker's yeast)) (UniProt P32657); experiment: ScCHD-1 Enzyme Inhibition Assay; assay type: functional; conditions: 30 µM; also: in the data most compounds retested in dose-response had high values
Chromo domain-containing protein 1 (Saccharomyces cerevisiae (strain ATCC 204508 / S288c) (Baker's yeast)), sequence (P32657 whole entry, the tested form may be a part): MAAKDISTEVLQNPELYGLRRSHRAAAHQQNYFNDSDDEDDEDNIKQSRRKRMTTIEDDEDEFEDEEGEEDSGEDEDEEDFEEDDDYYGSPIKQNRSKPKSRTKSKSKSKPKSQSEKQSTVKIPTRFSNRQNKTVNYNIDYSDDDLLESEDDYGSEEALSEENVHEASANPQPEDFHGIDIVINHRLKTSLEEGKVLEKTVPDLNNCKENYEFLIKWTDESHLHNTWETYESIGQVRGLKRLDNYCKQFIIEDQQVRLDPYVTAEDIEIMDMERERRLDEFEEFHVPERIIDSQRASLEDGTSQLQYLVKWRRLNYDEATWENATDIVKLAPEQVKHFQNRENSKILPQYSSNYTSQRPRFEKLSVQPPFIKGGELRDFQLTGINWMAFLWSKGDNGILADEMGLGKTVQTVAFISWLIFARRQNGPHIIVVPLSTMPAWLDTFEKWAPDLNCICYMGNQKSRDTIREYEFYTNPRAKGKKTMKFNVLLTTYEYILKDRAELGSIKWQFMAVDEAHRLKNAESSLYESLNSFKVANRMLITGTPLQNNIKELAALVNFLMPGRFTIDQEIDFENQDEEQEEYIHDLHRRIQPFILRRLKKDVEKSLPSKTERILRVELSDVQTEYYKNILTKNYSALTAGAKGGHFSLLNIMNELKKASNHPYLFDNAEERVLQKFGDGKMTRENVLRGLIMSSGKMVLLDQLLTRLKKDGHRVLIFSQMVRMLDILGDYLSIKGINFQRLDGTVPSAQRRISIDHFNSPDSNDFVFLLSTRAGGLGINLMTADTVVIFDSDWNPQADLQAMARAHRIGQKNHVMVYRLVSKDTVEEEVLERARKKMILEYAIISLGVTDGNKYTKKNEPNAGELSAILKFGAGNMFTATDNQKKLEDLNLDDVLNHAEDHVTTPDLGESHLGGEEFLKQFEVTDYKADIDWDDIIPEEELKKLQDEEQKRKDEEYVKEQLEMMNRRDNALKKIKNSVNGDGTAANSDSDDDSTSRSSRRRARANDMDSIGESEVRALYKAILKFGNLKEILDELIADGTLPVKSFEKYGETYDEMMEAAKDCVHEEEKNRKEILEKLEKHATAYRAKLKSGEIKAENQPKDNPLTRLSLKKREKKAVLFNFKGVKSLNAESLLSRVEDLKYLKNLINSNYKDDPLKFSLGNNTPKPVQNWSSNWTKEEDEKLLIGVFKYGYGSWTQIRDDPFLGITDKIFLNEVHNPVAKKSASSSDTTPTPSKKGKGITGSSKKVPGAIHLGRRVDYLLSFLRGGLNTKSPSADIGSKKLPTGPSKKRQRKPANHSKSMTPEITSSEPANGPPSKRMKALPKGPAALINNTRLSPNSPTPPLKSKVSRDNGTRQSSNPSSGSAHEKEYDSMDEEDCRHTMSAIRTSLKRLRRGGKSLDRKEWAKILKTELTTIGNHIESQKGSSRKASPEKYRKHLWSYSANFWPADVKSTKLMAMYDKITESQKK

Compound	Percent Effect [1]	Percent Effect [2]	Percent Effect [3]	Percent Effect [4]	Percent Effect (Trypanosoma cruzi)	Percent Effect [5]	Percent Effect [6]	Percent Effect (Homo sapiens)	Percent Effect [7]	Percent Effect [8]	Percent Effect [9]
CC(O)CN1CCN(C(=O)c2ccc3c(c2)COC3)CC1 (stereo unspecified)	-5%	10.1%	-4.14%	3.8%	6.14%	-4.18%	3.19%	-12.6%	4.43%	16.5%	-13.8%
COCCCn1ccnc1-c1cnc(OC)nc1	-0.0522%	5.41%	-3.25%	0.687%	-0.386%	-3.33%	21.6%	-18.9%	6.88%	4.88%	-3.88%
COCC1c2c(cnn2C)CCN1Cc1ccc(F)cc1 (stereo unspecified)	-4.38%	-2.7%	1.18%	-3.56%	-2.93%	1.25%	5.66%	-1.22%	5.94%	8.54%	2.82%
CCn1c(N)nc2cc(C(=O)NCCc3sccc3C)cnc21	-4.71%	-2.74%	1.2%	24.5%	5.29%	-2.73%	28.6%	8.68%	3.23%	20%	-6.44%
CN(Cc1nnc(C2CC2)n1C)C1CCN(Cc2ccccc2F)C1 (stereo unspecified)	-3.03%	-5.48%	-2.94%	2.42%	2.18%	-3.19%	10.4%	-27.4%	0%	8.64%	-4.72%
Cc1nccc(C(=O)N2CCCN(Cc3cnn(C(C)C)c3)CC2)n1	-7.35%	-8.11%	0.58%	14.6%	-2.93%	-0.833%	7.35%	1.24%	5.94%	11%	6.2%
Cc1nc[nH]c1CN1C[C@@H]2CC[C@H](C1)N(C(=O)CCc1cnn(C)c1)C2	-1.58%	6.94%	-9.43%	16.8%	4.96%	29.1%	5.09%	-11.8%	2.1%	7.69%	-1%
Cc1occc1C(=O)Nc1ccnc(OC2CCOC2)c1 (stereo unspecified)	-0.474%	6.94%	-7.48%	6.54%	4.57%	7.95%	14.7%	3.88%	-2.1%	2.56%	-2.37%
Cc1ncc(CNC(=O)Nc2cc(C(F)(F)F)c[nH]c2=O)s1	-6.87%	-1.39%	-10.2%	-4.64%	-5.34%	2.65%	18.2%	-11.2%	-1.05%	-2.56%	0.478%
CS(=O)(=O)c1ccc(OCCNCc2cccc(F)c2)cc1	-6.14%	0%	1.51%	6.7%	3.57%	-0.798%	4.02%	3.81%	8.33%	13.6%	3.19%
CC(C)N1CCc2c(C#N)c(NCc3ccco3)n3cnnc3c2C1	-3.81%	7.89%	6.37%	-3.12%	-3.8%	3.55%	15.4%	-16.1%	1.06%	7.79%	-9.63%
